Results on 17 compounds are retold here after PubChem BioAssay.

Test [1] is described as follows: kinase inhibitors against Plasmodium liver-stage infection, cell-based, known kinase inhibitor set, luminescence, hepatoma host viability (AID 624392).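 Note: infected cells incubated roughly two days before readout.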 Particulars: Plasmodium liver stage in hepatoma cells, luciferase luminescence, concentration not given here; liver cell % of control: measured here: host liver cell viability; parasite % of control: stronger effect = lower value.

The subject of test [2] is Neuropilin-2 / VEGF-C interaction (human). Nature of the test: inhibitors of NRP2–VEGF-C binding, biochemical, microplate binding format, z-score (AID 743281). Particulars: microplate NRP2/VEGF-C binding assay.

The source made the active and inactive calls. The rule behind the calls is not given here.

`Cc1ccc(C(=O)Nc2cccc(C(F)(F)F)c2)cc1NC(=O)c1ccno1`: in test [1], the liver cell % of control turned out to be 103% and the parasite % of control was 87.9% (inactive). Take `Cc1ccc(C(=O)Nc2cccc(C(F)(F)F)c2)cc1NC(=O)c1nccnc1N`: in test [1], the liver cell % of control stood at 95% and the parasite % of control is 83.1% (inactive). The matching figures for `CN(C)CC=CC(=O)Nc1cccc(-c2c[nH]c3ncnc(Oc4ccc(NC(=O)CC(=O)Nc5ccc(F)cc5)cc4F)c23)c1`: 96.3% and 155% (inactive). The matching figures for `COc1cc(NC(=O)c2csc(-c3ccncc3)n2)cc(C(=O)Nc2cccc(C(F)(F)F)c2)c1`: 95.7% and 124% (inactive). In the case of `COc1cc(C(=O)NC2CCN(C)CC2)ccc1Nc1ncc2c(n1)N(Cc1ccccc1)CCC(=O)N2C`, in test [1], the liver cell % of control came out at 97.7% and the parasite % of control is 579% (inactive). The like results for `NS(=O)(=O)c1ccc(-c2cccc(C=C3SC(=O)NC3=O)c2)cc1` were, in that order, 87.7% and 17% (inactive). As to `CCN1C(=O)CCN(C2CCCC2)c2nc(Nc3ccc(C(=O)NC4CCN(C)CC4)cc3OC)ncc21`, in test [1], the liver cell % of control stood at 91.7% and the parasite % of control is 362% (inactive). The like results for `CCN1CCN(Cc2ccc(NC(=O)c3ccc(C)c(NC(=O)C4=NN(c5ccccc5)C(=O)C4)c3)cc2C(F)(F)F)CC1` were, in that order, 101% and 72.3% (inactive). The like results for `CC(C)n1cnc2c(Nc3cccc(Cl)c3)nc(NCCCO)nc21` were, in that order, 90.1% and 206% (inactive). The like results for `CC(C)CC(CO)Nc1nc(Nc2cccc(Cl)c2)c2ncn(C(C)C)c2n1` (stereo not drawn) were, in that order, 102% and 148% (inactive). For `CCN1CCN(Cc2ccc(NC(=O)c3cc(NC(=O)C(=O)c4c[nH]c5ccccc45)cc(OC)c3)cc2C(F)(F)F)CC1`, in test [1], the liver cell % of control was determined as 92.9% and the parasite % of control was 85.7% (inactive). The matching figures for `O=C(Nc1cccc(-c2csc(Nc3ccc(Cl)cc3)n2)c1)c1cc([N+](=O)[O-])cc(C(F)(F)F)c1`: 95.1% and 192% (inactive). The matching figures for `CCN1CCN(Cc2ccc(NC(=O)c3cc(NC(=O)c4cnn(-c5ccccc5)c4N)cc(OC)c3)cc2C(F)(F)F)CC1`: 109% and 130% (inactive).

For the compound `CC(C)n1cnc2c(Nc3ccc(F)c(Cl)c3)nc(NCCO)nc21`, in test [1], the liver cell % of control is 96.9% and the parasite % of control was 107% (inactive). The like results for `CN(C)CCCNc1ccc(-c2cc(Nc3cccc(Cl)c3)ncn2)cn1` were, in that order, 94.9% and 108% (inactive).

Regarding `CCN1CCN(Cc2ccc(C(=O)Nc3ccc(C)c(NCc4cnc(NC(=O)OC)cn4)c3)cc2C(F)(F)F)CC1`, in test [1], the liver cell % of control is 105% and the parasite % of control is 107% (inactive). With `CO[C@H]1C=CO[C@@]2(C)Oc3c(C)c(O)c4c(O)c(c5c(c4c3C2=O)NC2(CCN(CC(C)C)CC2)N=5)=NC(=O)/C(C)=C\C=C[C@H](C)[C@H](O)[C@@H](C)[C@@H](O)[C@@H](C)[C@H](OC(C)=O)[C@@H]1C`, in test [2], the outcome was inactive.
